Measured values reported in ChEMBL document CHEMBL3988442, “University of Dundee, Small-Polar-MMV Screening Library” (2021).
For some assays here: Results with a measured potency or affinity are listed apart.

Assays:
Set-up in all cases: scale not given: direction of the effect not stated beside the values
[1] = biological target: Protein translocase subunit SecA (Escherichia coli (strain K12)) (UniProt P10408); test: Assay to Identify E. coli SecA ATPase Inhibitors; format: functional; conditions: 30 µM
[2] = biological target: T1, Ubiquitin-activating enzyme e1, putative (Leishmania donovani (strain BPK282A1)) (UniProt E9BSI1); test: Leishmania donovani Ubiquitin Activating Enzyme (LdE1); format: functional; conditions: 30 µM
T1 sequence (whole entry): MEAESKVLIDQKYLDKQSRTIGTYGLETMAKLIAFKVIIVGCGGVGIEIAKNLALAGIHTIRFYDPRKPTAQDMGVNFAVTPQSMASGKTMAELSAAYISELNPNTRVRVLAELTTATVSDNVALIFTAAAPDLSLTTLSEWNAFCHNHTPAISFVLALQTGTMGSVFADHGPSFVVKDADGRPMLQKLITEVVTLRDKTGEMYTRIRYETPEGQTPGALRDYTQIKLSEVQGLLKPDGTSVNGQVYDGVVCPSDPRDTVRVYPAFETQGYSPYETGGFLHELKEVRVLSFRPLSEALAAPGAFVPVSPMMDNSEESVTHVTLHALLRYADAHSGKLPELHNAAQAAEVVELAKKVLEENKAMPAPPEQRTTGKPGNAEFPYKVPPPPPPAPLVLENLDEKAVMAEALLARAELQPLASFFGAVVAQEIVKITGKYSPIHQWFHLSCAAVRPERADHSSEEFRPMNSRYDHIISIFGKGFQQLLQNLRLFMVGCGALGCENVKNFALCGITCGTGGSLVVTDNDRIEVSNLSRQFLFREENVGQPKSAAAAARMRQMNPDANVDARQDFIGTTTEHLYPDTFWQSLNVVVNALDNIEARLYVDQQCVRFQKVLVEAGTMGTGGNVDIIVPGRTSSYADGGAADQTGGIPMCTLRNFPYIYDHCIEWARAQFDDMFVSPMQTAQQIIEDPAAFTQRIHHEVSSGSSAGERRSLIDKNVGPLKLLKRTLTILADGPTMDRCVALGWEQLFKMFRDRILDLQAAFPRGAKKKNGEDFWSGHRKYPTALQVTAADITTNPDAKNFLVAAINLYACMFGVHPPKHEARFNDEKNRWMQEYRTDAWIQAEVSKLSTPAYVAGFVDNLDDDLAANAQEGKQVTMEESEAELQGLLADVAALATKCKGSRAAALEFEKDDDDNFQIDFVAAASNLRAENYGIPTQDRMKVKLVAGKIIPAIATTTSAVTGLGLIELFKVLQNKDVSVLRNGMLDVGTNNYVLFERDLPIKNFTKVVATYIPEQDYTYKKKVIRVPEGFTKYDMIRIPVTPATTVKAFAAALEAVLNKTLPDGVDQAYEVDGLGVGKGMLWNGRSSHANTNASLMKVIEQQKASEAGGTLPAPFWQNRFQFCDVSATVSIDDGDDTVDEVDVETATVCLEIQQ

[3] = biological target: AMP-activated protein kinase, AMPK (Homo sapiens) (UniProt P54646+O43741+P54619+Q9UGJ0+Q9Y478+Q13131+Q9UGI9); test: AMP-dependent Kinase enzyme assay. An in vitro enzyme assay that detects ADP turnover that is directly proportional to AMPK activity. This uses naive AMPK that is activated during the assay with MK-8722; format: functional; conditions: 30 µM
[4] = biological target: Sialic acid-binding Ig-like lectin 9 (Homo sapiens) (UniProt Q9Y336); test: Hs-Siglec9 ALPHAscreen SOP 20170721; conditions: 10 µM
Trypanosoma cruzi = test: Trypanosoma cruzi phosphomannomutase and mannose-1-phosphate guanylyltransferase assay; format: functional; conditions: 10 µM
[5] = biological target: T2, Arginase-2, mitochondrial (Homo sapiens) (UniProt P78540); test: in vitro enzyme assay to detect the production of urea directly proportional to the activity of Arginase II; format: functional; conditions: 33.3 µM; note: in the data most compounds retested in dose-response had high values
T2 sequence (whole entry): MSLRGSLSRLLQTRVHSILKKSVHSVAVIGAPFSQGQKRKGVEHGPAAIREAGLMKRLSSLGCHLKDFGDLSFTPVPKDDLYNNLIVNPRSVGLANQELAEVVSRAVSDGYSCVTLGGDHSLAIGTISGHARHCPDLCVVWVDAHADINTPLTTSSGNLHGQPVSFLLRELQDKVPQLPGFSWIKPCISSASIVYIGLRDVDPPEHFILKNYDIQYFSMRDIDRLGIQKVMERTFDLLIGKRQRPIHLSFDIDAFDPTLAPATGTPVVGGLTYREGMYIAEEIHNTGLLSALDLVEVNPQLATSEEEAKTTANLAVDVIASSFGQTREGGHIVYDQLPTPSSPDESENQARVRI

[6] = biological target: T3, Proteasome subunit beta (Trypanosoma cruzi) (UniProt O96673); test: Trypanosoma cruzi proteasome chymotrypsin-like activity (TcProtChymo) assay.; note: in the data most compounds retested in dose-response had high values; format: functional; conditions: 9.37 µM
T3 sequence (whole entry): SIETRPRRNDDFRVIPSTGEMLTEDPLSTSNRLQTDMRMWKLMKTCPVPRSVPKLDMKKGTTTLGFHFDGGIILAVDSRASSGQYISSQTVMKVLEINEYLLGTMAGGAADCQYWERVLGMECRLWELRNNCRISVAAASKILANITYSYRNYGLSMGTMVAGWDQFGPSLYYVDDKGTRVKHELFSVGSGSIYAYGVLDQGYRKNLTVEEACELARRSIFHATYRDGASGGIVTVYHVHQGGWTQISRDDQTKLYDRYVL

Homo sapiens = species: Homo sapiens; test: To identify inhibition of the IFN signalling (Jak-Stat) pathway via expression of an eGFP reporter gene under the control of an IFN-stimulated response element (ISRE) containing MxA promoter.; format: functional; conditions: 30 µM
[7] = biological target: T4, Tyrosyl-tRNA synthetase, putative (Trypanosoma cruzi (strain CL Brener)) (UniProt Q4DSP6); test: Trypanosoma cruzi tyrosyl tRNA synthetase (TcYRS) _High Tyrosine SOP; format: functional; conditions: 30 µM; note: in the data most compounds retested in dose-response had high values
T4 sequence (whole entry): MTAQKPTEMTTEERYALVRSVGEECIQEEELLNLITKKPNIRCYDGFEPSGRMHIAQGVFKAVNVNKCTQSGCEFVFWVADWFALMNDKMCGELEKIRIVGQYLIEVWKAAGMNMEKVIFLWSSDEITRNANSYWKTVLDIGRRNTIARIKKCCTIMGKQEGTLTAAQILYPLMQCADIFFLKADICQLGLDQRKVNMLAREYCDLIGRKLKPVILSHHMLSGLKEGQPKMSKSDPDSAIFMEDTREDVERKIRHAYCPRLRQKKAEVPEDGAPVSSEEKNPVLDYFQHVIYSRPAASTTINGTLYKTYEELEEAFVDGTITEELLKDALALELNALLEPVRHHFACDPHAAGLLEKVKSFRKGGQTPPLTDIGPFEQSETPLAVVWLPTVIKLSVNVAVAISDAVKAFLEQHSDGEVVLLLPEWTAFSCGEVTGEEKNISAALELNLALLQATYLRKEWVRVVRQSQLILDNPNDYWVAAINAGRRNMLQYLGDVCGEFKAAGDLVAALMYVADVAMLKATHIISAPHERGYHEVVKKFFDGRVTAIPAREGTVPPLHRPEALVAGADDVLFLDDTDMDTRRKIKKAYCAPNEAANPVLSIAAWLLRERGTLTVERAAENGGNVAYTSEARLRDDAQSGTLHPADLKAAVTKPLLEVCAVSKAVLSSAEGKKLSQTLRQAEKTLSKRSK

[8] = biological target: T4, Tyrosyl-tRNA synthetase, putative (Trypanosoma cruzi (strain CL Brener)); test: Trypanosoma cruzi tyrosyl tRNA synthetase (TcYRS) SOP; format: functional; conditions: 30 µM
[9] = biological target: Chromo domain-containing protein 1 (Saccharomyces cerevisiae (strain ATCC 204508 / S288c) (Baker's yeast)) (UniProt P32657); test: ScCHD-1 Enzyme Inhibition Assay; format: functional; conditions: 30 µM; note: in the data most compounds retested in dose-response had high values
Sequence of Chromo domain-containing protein 1 (Saccharomyces cerevisiae (strain ATCC 204508 / S288c) (Baker's yeast)) (P32657 whole entry, the tested form may be a part): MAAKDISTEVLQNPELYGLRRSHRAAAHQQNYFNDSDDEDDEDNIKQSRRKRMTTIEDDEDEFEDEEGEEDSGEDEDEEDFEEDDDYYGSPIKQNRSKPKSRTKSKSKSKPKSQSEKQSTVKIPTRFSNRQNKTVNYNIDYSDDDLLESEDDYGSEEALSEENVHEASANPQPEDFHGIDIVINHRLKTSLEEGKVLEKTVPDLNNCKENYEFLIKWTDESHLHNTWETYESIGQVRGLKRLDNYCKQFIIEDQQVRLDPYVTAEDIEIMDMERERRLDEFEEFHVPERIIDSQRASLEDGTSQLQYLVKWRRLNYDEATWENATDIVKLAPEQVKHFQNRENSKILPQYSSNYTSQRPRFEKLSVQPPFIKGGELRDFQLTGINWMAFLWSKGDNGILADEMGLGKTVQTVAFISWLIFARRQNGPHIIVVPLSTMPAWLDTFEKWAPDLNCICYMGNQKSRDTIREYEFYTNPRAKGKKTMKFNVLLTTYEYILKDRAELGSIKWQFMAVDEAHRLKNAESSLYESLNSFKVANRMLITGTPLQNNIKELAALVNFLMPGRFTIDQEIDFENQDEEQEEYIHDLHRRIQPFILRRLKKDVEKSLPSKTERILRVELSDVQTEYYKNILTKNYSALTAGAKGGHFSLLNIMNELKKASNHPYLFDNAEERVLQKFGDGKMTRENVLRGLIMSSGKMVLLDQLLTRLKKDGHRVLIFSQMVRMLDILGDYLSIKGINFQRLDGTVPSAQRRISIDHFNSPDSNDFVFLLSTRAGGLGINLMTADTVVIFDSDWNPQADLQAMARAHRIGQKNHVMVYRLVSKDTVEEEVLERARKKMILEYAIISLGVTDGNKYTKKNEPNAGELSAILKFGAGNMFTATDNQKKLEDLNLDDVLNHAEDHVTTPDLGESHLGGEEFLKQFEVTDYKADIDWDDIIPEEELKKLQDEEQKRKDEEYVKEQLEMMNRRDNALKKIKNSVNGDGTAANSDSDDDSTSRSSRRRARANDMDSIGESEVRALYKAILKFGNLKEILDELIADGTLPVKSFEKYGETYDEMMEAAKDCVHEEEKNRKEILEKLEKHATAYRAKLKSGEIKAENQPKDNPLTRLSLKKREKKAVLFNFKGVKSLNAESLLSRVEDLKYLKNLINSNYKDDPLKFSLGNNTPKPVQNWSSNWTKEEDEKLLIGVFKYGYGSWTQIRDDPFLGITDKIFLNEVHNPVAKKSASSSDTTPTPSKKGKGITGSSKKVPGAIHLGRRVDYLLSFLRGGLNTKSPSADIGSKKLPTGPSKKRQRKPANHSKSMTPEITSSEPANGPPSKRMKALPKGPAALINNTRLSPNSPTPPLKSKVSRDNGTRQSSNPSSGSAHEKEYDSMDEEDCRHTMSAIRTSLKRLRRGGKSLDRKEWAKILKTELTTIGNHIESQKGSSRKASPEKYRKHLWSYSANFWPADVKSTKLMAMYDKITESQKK

Sequence of Sialic acid-binding Ig-like lectin 9 (Homo sapiens) (Q9Y336 whole entry): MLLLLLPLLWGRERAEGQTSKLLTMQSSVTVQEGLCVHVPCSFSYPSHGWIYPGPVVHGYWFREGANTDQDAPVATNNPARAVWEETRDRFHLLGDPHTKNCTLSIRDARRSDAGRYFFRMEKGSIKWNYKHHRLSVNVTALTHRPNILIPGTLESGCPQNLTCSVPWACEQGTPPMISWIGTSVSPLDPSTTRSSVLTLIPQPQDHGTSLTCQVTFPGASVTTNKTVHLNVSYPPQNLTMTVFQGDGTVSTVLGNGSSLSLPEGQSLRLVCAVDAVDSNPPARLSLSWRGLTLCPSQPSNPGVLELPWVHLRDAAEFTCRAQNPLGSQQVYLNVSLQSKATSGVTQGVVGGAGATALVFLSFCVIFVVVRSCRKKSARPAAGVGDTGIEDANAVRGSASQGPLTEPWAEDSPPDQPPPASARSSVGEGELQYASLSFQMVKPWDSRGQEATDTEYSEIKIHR
Sequence of Protein translocase subunit SecA (Escherichia coli (strain K12)) (P10408 whole entry): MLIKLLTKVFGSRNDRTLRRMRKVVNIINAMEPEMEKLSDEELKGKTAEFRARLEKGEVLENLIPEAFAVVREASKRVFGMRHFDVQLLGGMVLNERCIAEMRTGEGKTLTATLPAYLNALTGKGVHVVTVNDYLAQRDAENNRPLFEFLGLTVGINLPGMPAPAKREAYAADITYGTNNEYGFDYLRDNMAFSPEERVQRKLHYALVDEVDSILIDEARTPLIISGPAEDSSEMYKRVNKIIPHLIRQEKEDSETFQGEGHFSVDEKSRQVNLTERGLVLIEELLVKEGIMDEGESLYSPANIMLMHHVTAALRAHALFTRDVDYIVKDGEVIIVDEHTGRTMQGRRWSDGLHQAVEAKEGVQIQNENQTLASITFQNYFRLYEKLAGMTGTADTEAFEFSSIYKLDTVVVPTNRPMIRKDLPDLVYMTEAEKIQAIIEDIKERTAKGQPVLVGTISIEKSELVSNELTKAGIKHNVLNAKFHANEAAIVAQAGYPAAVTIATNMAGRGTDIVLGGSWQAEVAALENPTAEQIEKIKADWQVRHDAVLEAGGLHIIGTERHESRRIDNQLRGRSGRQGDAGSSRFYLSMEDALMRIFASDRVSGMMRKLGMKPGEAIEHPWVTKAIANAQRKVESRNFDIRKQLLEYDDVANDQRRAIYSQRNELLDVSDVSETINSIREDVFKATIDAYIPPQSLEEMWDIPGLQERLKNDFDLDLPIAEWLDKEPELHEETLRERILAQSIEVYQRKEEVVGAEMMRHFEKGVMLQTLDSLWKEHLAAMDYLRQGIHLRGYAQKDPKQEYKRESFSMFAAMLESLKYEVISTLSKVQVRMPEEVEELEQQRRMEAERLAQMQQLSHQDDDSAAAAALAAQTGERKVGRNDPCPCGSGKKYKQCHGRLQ

SMILES | Percent Effect [1] | Percent Effect [2] | Percent Effect [3] | Percent Effect [4] | Percent Effect (Trypanosoma cruzi) | Percent Effect [5] | Percent Effect [6] | Percent Effect (Homo sapiens) | Percent Effect [7] | Percent Effect [8] | Percent Effect [9]
O=C(CCN1CCC(C(=O)c2cc(F)ccc2F)CC1)NC1CC1 | -5.55% | 5.26% | 2.46% | 2.22% | -0.0974% | -1.18% | 12.4% | 16.9% | 3.19% | 15.6% | -3.85%
COCCNS(=O)(=O)c1cccc2c1CN(C(=O)c1ccccc1)CC2 | -6.17% | -4.17% | 4.56% | 0.0622% | -1.65% | -2.21% | 4.39% | 34.9% | -4.21% | -10.3% | 4.48%
CS(=O)(=O)NCc1n[nH]c2c1CCN(C(=O)c1ccsc1)C2 | -4.91% | 0% | 2.22% | -3.92% | -3.48% | -59.7% | 10.9% | 5.55% | -2.08% | 0% | -5%
CCOc1cccc(CNC(=O)NCC(O)c2cccc(F)c2)c1 (configuration not stated) | -5.26% | 16.2% | -2% | 22.6% | 5.75% | -6.01% | -1.44% | 29.2% | 7.39% | 23.5% | -11.2%
CN(Cc1nnc(C2CC2)n1C)C(=O)c1ccnc(OC2CCC2)c1 | -5.02% | 2.7% | 2.08% | 2.83% | 3.09% | 1.43% | 6.21% | -9.69% | 0.529% | -2.44% | -2.68%
O=S(=O)(N(Cc1ccccn1)C1CC1)N1CCCC1c1ccco1 (configuration not stated) | -4.42% | 16.2% | 0.691% | 9.84% | 5.66% | -2.77% | 0.359% | 5.33% | 3.96% | 18.3% | -5.26%
CCc1nc2ccccc2c(=O)n1CC1(O)CCN(S(C)(=O)=O)CC1 | -1.91% | 17.6% | 10.4% | 9.5% | 1.58% | 7.66% | 10.8% | 17.4% | 5.38% | 14.3% | -11.7%
CCCNC(=O)c1sccc1N(C)S(=O)(=O)c1ccc(Cl)cc1 | 1.13% | 7.89% | -1.42% | -7.73% | -8.67% | 9.47% | 13.3% | 38.4% | -4.25% | -2.6% | -1.51%
CCc1noc(CNc2ccc(F)cc2OCC2CC2)n1 | 0.992% | 18.9% | -7.79% | 18.2% | -1.54% | 7.14% | 9.83% | 10.8% | 1.59% | 12.2% | -3.79%
COc1c(CNCc2cnn(C)c2)c(C(C)C)nn1C | -4.88% | 23.7% | -11.3% | -0.847% | 3.01% | 3.45% | 7.18% | -15.7% | 6.37% | 21.9% | -13.8%
CC(c1nc(C2CC2)no1)N1CCN(CCOCC(F)(F)F)CC1 (configuration not stated) | -1.74% | -2.7% | -7.35% | 10.2% | 1.95% | -0.185% | 1.08% | 21% | 2.97% | 11% | 1.39%
Cc1nc2cc(O)nn2c(C)c1CCC(=O)N(C)Cc1cscn1 | -7.5% | 18.4% | -470% | -2.99% | 8.08% | -4.73% | 6.42% | 15.6% | -6.38% | 5.2% | -11.6%
Cc1nn(C)c(N(C)C)c1CNC1CCOc2c(F)cccc21 (configuration not stated) | -6.1% | 5.26% | -2.48% | 4.77% | -6.01% | 0.766% | 8.02% | 9.98% | 6.37% | 4.88% | 2.09%
CCOc1cc(C)nc(N2CCN(C(=O)CC)CC2)n1 | -4.4% | 5.41% | 144% | 10.3% | 0.836% | 0.924% | -14.4% | 17.8% | 6.93% | 6.1% | 7.75%
COc1cc(CNC2CCCc3c2cnn3C)cc(OC)c1 (configuration not stated) | -5.5% | 8.11% | 139% | 9.27% | 1.6% | -3.61% | -1.44% | 2.92% | 5.42% | 3.7% | -10%
COc1ncccc1C(=O)N1CCN(C(=O)Cc2ccccn2)CC1 | -1.65% | 21.5% | -6.89% | -0.0483% | 2.36% | -2.37% | 18% | 17.4% | 7.29% | 20.2% | -20.3%
Cc1ccc(C(=O)N2C[C@@H]3COC[C@]3(COc3cccnc3)C2)cn1 | 1.3% | 18.9% | 0.636% | -16.3% | 1.07% | 7.33% | 13.3% | 30.2% | 4.32% | 7.69% | 4.76%
CCn1nc(C)c2nc(C(C)C)nc(N3CCCCC3)c21 | -3.55% | 2.6% | 1.61% | 3.47% | -5.8% | -9.65% | 1.5% | 5.04% | 3.23% | 6.17% | -0.27%
Cc1nc(CN2CCCC(NCc3c(C)nc4sccn34)C2)no1 (configuration not stated) | -2.09% | 5.2% | -2.06% | -6.92% | -1.31% | 0.712% | 15.9% | 45.2% | 10.7% | 19.5% | -6.87%
CCc1cc(N2CCCNCC2)n2nc(C)c(C)c2n1 | -1.91% | 8% | 2.19% | 2.6% | -3.41% | 3.65% | 16% | 12.2% | 1.64% | 11.1% | -6.23%
CC(=O)N1CCCC(c2cnc(-c3c(C)nn(C)c3C)cn2)C1 (configuration not stated) | -2.17% | 0% | 6.16% | -0.374% | -2.17% | -1.17% | -4.67% | 8.02% | 2.13% | 6.41% | -1.64%
Cn1ccc(C(=O)N2CCC(Cc3cccc4cccnc34)C2)n1 (configuration not stated) | -2.61% | 9.46% | 13.5% | 3.85% | -5.73% | -2.09% | 4.68% | 16.3% | 5.38% | 6.49% | 0.402%
